The source holds several records for some structures; these can differ, active in one and inactive in another. The source made the active and inactive calls. The calls were made as follows: active = hit-call score of the fitted dose curve at least 0.9, where 1 is the maximum; inactive = score below 0.9.

Assay [1] addresses Paired box protein Pax-6 (Homo sapiens) (UniProt P26367). Nature of the assay: ATG_Pax6_CIS: Attagene CIS-FACTORIAL HepG2 Assay for human Paired Box 6 (PAX6) (AID 2282956). Particulars: HepG2 CIS-FACTORIAL PAX6 reporter transcription, RNA readout; actives raise or lower the signal. Put shortly:
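Multiplexed cis-reporter HepG2 system; 24 h treatment; reporter mRNA read by RT-PCR/CE fluorescence; bidirectional fit vs DMSO.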

The nature of assay [2]: ATG_PXRE_CIS: Attagene CIS-FACTORIAL HepG2 Assay for human Pregnane X Receptor Element (PXRE) (AID 2282957). The note with it: HepG2 Attagene CIS-FACTORIAL PXRE reporter, mRNA; actives raise or lower the signal. The essentials:
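Multiplexed cis-reporter assay in transiently transfected human HepG2 cells; 24 h chemical exposure. Reporter transcripts quantified by RT-PCR with fluorescent labeling and capillary electrophoresis.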

Assay [3] in a line: ATG_PPRE_CIS: Attagene CIS-FACTORIAL HepG2 Assay for human Peroxisome Proliferator-activated Response Element (PPRE) (AID 2282958). The note with it: HepG2 PPRE cis-element reporter, Attagene transcription factor profiling; actives raise or lower the signal. Put shortly: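 Multiplexed reporter transcription units under cis-regulatory promoters were transfected into HepG2 cells to capture endogenous factor activity. A 24 h incubation preceded RNA isolation and fluorescent RT-PCR fragment analysis.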

Assay [4] is described as follows: ATG_RORE_CIS: Attagene CIS-FACTORIAL HepG2 Assay for human RAR-related Orphan Receptor Element (RORE) (AID 2282959). The note with it: HepG2 Attagene cis-factorial RORE reporter, mRNA; actives raise or lower the signal. The essentials: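 Fluorescence intensity of reporter-specific cDNA fragments, separated by capillary electrophoresis, gives the signal. Source: HepG2 liver cells transiently transfected with cis-element reporters and exposed 24 h; DMSO-normalized bidirectional fit.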

Assay [5] is described as follows: ATG_Sox_CIS: Attagene CIS-FACTORIAL HepG2 Assay for human SRY-box transcription factor (SOX) (AID 2282960). The note with it: HepG2 Attagene cis-factorial SOX reporter, mRNA; actives raise or lower the signal. The essentials: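 After 24 h of chemical treatment, transfected HepG2 reporter cells are lysed for total RNA. Transcript levels come from RT-PCR with labelled primer extension and capillary electrophoresis, analysed bidirectionally versus DMSO.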

The target of assay [6] is Transcription factor Sp1 (Homo sapiens) (UniProt P08047). In words: ATG_Sp1_CIS: Attagene CIS-FACTORIAL HepG2 Assay for human Specificity Protein 1 (Sp1) (AID 2282961). The note with it: HepG2 Sp1 cis-reporter transcription, actives raise or lower the signal. The essentials:
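Sp1-driven reporter mRNA, read as capillary electrophoresis fluorescence after RT-PCR, in transiently transfected HepG2 cells dosed for 24 h; signal change in either direction relative to DMSO.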

The nature of assay [7]: ATG_SREBP_CIS: Attagene CIS-FACTORIAL HepG2 Assay for human Sterol Regulatory Element Binding (SREBP) (AID 2282962). The note with it: HepG2 Attagene cis-factorial SREBP reporter, mRNA; actives raise or lower the signal. The essentials: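 mRNA induction of transfected cis-promoter reporters in HepG2 cells, 24 h post-dose. Detection: RT-PCR with 6-FAM-labelled products, HpaI digest, capillary electrophoresis. DMSO served as negative control and baseline.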

In assay [8] the target is Signal transducer and activator of transcription 3 (Homo sapiens) (UniProt P40763). Nature of the assay: ATG_STAT3_CIS: Attagene CIS-FACTORIAL HepG2 Assay for human Signal Transducer and Activator of Transcription 3 (STAT3) (AID 2282963). The note with it: HepG2, Attagene cis-factorial STAT3 reporter transcription; actives raise or lower the signal. The essentials:
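Values derive from bidirectional fits relative to DMSO of reporter mRNA levels, measured by RT-PCR with capillary electrophoresis, in HepG2 cells carrying transiently transfected cis-regulated reporter units and exposed 24 h.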

A short description of assay [9]: ATG_TA_CIS: Attagene CIS-FACTORIAL HepG2 Assay for human TA Basal Promoter (AID 2282964). Particulars: HepG2 Attagene CIS-factorial TA basal promoter reporter; actives raise or lower the signal. The essentials: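 HepG2 cells transiently transfected with multiple reporter units under cis promoter elements, reporting endogenous transcription factor activity; this endpoint tracks the TA basal promoter as background control. Reporter mRNA after 24 h dosing measured by RT-PCR/capillary electrophoresis; bidirectional fits versus DMSO.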

Assay [10] can be described thus: ATG_TCF_b_cat_CIS: Attagene CIS-FACTORIAL HepG2 Assay for human T-Cell-Factor with beta-catenin (TCF/b-cat) (AID 2282965). The note with it: HepG2 TCF/beta-catenin cis-reporter transcription, actives raise or lower the signal. The essentials: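 HepG2 cells transiently transfected with cis-promoter-driven multiplexed reporter units; reporter mRNA measured 24 h after dosing by RT-PCR, FAM labelling, HpaI digestion and capillary electrophoresis. Bidirectional fitting relative to DMSO baseline.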

Paired box protein Pax-6 (Homo sapiens), sequence (P26367 whole entry, looked up): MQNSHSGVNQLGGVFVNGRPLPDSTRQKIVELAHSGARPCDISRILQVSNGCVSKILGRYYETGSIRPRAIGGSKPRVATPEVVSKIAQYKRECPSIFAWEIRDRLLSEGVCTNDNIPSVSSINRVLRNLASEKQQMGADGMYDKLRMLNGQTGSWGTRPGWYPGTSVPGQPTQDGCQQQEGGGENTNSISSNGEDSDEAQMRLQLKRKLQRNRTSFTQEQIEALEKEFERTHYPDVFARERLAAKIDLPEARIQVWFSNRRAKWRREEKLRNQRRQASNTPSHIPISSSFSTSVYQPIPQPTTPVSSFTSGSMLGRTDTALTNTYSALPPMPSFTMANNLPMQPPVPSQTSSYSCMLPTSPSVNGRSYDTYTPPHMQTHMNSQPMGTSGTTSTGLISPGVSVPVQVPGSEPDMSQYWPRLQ
Signal transducer and activator of transcription 3 (Homo sapiens), sequence (P40763 whole entry, looked up): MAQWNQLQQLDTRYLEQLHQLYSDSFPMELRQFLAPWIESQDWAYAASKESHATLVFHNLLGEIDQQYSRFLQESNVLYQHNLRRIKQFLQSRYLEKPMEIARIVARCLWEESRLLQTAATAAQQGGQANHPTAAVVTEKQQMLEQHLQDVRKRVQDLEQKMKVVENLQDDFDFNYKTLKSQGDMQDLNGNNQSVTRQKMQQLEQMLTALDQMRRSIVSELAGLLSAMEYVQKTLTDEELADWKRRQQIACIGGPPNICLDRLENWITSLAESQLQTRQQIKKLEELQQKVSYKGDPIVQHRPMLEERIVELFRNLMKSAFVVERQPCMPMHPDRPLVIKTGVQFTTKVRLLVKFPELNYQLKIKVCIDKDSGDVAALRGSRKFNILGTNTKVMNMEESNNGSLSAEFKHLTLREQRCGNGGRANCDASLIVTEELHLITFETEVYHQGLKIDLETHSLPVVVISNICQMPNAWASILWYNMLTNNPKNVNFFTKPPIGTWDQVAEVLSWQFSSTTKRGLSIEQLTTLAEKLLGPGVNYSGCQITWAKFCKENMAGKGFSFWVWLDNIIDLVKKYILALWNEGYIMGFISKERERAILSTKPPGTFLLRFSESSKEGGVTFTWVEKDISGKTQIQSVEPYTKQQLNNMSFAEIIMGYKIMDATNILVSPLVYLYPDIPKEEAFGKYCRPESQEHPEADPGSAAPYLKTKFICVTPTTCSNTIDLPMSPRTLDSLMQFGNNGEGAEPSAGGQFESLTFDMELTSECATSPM
Transcription factor Sp1 (Homo sapiens), sequence (P08047 whole entry, looked up): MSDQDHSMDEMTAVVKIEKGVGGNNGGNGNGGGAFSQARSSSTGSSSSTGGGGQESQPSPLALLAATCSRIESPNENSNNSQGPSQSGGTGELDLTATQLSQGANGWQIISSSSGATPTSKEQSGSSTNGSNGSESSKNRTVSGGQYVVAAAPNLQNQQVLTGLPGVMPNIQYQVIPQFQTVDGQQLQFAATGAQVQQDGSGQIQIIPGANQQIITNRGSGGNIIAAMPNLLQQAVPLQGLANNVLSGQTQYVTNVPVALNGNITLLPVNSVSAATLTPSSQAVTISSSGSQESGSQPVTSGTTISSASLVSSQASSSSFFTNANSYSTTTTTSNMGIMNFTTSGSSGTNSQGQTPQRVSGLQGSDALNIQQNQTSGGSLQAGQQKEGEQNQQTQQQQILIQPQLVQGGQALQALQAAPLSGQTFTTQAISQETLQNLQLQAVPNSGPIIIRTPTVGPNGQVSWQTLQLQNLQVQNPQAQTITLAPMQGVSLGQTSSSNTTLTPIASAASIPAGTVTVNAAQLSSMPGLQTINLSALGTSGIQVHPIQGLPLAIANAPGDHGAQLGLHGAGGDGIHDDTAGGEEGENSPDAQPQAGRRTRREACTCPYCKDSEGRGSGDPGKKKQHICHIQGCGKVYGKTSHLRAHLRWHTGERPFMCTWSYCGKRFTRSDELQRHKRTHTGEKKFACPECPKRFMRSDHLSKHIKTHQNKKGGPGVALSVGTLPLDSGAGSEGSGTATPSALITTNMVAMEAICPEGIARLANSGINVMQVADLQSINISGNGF

For orientation: AC50 means the midpoint of the concentration-response curve, whichever way the signal moves. Regarding `Cc1cccc2c1ccc1ccccc12`, the result in assay [1], in assay [3], in assay [4], in assay [5], in [6] and in [7] was inactive. Besides, the result in assay [8], in [9] and in assay [10] was inactive. Further, in [2], the AC50 is 27.4 µM (active).

For `COC(=O)CC(C(C)=O)C(=O)OC` (centres undefined), the result in assay [1], in assay [2], in assay [3], in assay [4], in [5] and in assay [6] was inactive. In addition, the compound was called inactive in assay [7], in assay [8] and in [10].

As for `O=C1Cc2ccccc2N1c1c(Cl)cccc1Cl`, the compound was classed as inactive in assay [1], in assay [3], in assay [4], in assay [5], in assay [6] and in assay [7]. In addition, the compound was called inactive in assay [8], in [9] and in [10]. Moreover, the AC50 in [2] was 0.484 µM (active).

As for `CCCCCCC(C)(C)C(=O)O`, the AC50 in assay [1] is 164 µM (active); in [2], 27.4 µM (active); in [3], 55.5 µM (active). The compound was called inactive in assay [4], in [5], in assay [6], in assay [7], in assay [8] and in [9]. Further, the outcome in assay [10] was inactive.

`COC(O)c1ccccc1` (centres undefined): the result in assay [1], in assay [3], in assay [4], in [5], in [6] and in [7] was inactive. For the same compound, in [9], the outcome was inactive. In [2], the AC50 is 75.1 µM (active).

With `CCCCCCc1ccc(N)cc1`, the compound was called inactive in [1], in [2], in assay [3], in [4], in assay [5] and in assay [6]. The call in assay [7] and in assay [8] was inactive. Besides, in assay [10], the AC50 is 5.73 µM (active).

As for `Cc1ccc2ccc3ccc(C)cc3c2c1`, the compound was called inactive in assay [1], in assay [3], in [4], in assay [5], in assay [6] and in assay [7]. The compound was called inactive in assay [8] and in assay [10]. Moreover, the AC50 in [2] is 8.1 µM (active).

In the case of `CCCCCCCCCCCCCCC`, the call in assay [1], in assay [2], in [4], in assay [5], in [6] and in [7] was inactive. Besides, the compound was classed as inactive in assay [8], in assay [9] and in assay [10].

Turning to `O=C(O)CCC(F)(F)C(F)(F)C(F)(F)C(F)(F)C(F)(F)C(F)(F)F`, the result in assay [1], in assay [2], in [3], in [4], in assay [5] and in [6] was inactive. The compound was classed as inactive in [7] and in [9].

Regarding `O=C(O)C(=O)O`, the compound was called inactive in assay [1], in [2], in [5], in assay [6], in assay [7] and in [8]. Further, the result in [9] and in assay [10] was inactive.

For `FC(F)=C(F)C(F)(F)C(F)(F)C(F)(F)C(F)F`, the outcome in [1], in assay [2], in assay [3], in assay [4], in assay [5] and in [6] was inactive. The compound was called inactive in [7], in assay [9] and in [10].

Turning to `O=C(NO)c1ccccc1`, the compound was called inactive in assay [1], in assay [2], in assay [4], in [5], in [6] and in assay [7]. In addition, the result in [9] was inactive. Further, the AC50 is 76.7 µM (active) in [9] and 18.9 µM (active) [middle of 4 runs] in assay [10].

In the case of `CN(C)CCOC(c1ccccc1)c1ccccc1`, the result in [1], in assay [4], in assay [5], in assay [6], in assay [8] and in [9] was inactive. Moreover, the compound was classed as inactive in [10]. Further, the concentration at half-maximal activity (AC50) in assay [2] was 151 µM (active); in assay [7], 45.5 µM (active).

In the case of `N=C(N)c1ccc(OCCCCCOc2ccc(C(=N)N)cc2)cc1`, the concentration at half-maximal activity (AC50) in [1] was 101 µM (active); in assay [2], 57.2 µM (active); in assay [9] it was 59 µM (active). The call in assay [3], in assay [4], in assay [5], in assay [6] and in assay [7] was inactive.

Take `O=P(O)(O)CCC(F)(F)C(F)(F)C(F)(F)C(F)(F)C(F)(F)C(F)(F)C(F)(F)C(F)(F)F`: the result in assay [1], in assay [2], in assay [3], in [4], in assay [5] and in assay [6] was inactive. The outcome in assay [7], in assay [9] and in [10] was inactive.

(Values after PubChem BioAssay (EPA / NIEHS).)
